Experimental data reported in PubChem BioAssay (NCATS).
Records with an inconclusive call do not appear. Where a call stands in place of a potency, no number is given. A number with no mark means an inactive call. Calls of active or inactive are those of the source. The call rests on the fitted dose curve; in most records, active means well fitted curve in the direction sought with a large enough effect; inconclusive means small, poorly fitted or top-dose-only effect, or another doubt; inactive means no such curve, though single readings can be large; an effect the other way counts as inactive or inconclusive.

How the values were obtained:
[1] = target: Rap guanine nucleotide exchange factor 3 (Homo sapiens) (UniProt O95398); experiment: Confirmatory qHTS for antagonist of cAMP-regulated guanine nucleotide exchange factor 3 (EPAC1) (AID 1645880); settings: EPAC1 Rap1B-BODIPY-GDP exchange, fluorescence; activity, negative = inhibition: at 115 µM (top of the series); further: nearly all actives have a fitted effect of over 55% in size; further: potency means the concentration at half of the fitted maximal effect
Sequence of Rap guanine nucleotide exchange factor 3 (Homo sapiens) (O95398 whole entry, looked up): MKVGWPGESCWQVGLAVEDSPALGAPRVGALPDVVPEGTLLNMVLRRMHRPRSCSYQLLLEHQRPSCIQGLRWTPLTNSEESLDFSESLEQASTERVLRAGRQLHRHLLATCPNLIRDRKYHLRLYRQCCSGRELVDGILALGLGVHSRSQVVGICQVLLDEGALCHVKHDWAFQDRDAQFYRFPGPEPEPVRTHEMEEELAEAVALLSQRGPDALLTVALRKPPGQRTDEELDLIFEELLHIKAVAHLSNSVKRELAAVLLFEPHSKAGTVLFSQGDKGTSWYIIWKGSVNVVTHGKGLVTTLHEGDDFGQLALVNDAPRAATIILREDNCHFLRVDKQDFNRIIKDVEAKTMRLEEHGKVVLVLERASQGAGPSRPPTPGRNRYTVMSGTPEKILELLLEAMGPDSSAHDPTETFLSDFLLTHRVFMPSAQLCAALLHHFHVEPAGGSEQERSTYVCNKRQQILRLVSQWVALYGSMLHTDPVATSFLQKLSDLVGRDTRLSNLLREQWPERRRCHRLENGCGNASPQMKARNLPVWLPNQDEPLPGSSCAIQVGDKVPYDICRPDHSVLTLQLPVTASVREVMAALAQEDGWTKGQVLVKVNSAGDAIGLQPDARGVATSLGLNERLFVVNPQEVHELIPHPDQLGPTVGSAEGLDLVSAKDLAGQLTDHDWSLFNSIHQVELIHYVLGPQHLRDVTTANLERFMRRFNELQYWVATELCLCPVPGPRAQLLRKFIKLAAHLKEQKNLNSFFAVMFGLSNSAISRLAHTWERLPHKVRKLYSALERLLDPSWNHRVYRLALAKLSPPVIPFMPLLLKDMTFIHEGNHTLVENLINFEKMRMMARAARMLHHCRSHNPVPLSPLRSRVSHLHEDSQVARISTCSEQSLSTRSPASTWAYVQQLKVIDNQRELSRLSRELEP
Procedure, shortened: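 Released BODIPY-GDP fluoresces less than Rap1-bound BODIPY-GDP; the signal is followed at 480/540 nm at 5-min intervals over 30 min, after 5 min at room temperature. Reactions contain 100 nM EPAC1, 250 nM RAP1B-BODIPY-GDP and 50 uM GDP; results are normalized to ATA and DMSO.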

[2] = target: Rap guanine nucleotide exchange factor 3 (Homo sapiens) (UniProt O95398); experiment: Confirmatory qHTS for agonist of cAMP-regulated guanine nucleotide exchange factor 3 (EPAC1) (AID 1645881);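 further: EPAC1 catalysed release of BODIPY-GDP from Rap1B seen as fluorescence loss; nearly all actives have a fitted effect of over 75% in size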
[3] = target: Rap guanine nucleotide exchange factor 4 (Homo sapiens) (UniProt Q8WZA2); experiment: Confirmatory qHTS for agonist of cAMP-regulated guanine nucleotide exchange factor 4 (EPAC2) (AID 1645884);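 further: nucleotide exchange releases bodipy-GDP from Rap1 and this lowers its fluorescence; nearly all actives have a fitted effect of over 65% in size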
Sequence of Rap guanine nucleotide exchange factor 4 (Homo sapiens) (Q8WZA2 whole entry, looked up): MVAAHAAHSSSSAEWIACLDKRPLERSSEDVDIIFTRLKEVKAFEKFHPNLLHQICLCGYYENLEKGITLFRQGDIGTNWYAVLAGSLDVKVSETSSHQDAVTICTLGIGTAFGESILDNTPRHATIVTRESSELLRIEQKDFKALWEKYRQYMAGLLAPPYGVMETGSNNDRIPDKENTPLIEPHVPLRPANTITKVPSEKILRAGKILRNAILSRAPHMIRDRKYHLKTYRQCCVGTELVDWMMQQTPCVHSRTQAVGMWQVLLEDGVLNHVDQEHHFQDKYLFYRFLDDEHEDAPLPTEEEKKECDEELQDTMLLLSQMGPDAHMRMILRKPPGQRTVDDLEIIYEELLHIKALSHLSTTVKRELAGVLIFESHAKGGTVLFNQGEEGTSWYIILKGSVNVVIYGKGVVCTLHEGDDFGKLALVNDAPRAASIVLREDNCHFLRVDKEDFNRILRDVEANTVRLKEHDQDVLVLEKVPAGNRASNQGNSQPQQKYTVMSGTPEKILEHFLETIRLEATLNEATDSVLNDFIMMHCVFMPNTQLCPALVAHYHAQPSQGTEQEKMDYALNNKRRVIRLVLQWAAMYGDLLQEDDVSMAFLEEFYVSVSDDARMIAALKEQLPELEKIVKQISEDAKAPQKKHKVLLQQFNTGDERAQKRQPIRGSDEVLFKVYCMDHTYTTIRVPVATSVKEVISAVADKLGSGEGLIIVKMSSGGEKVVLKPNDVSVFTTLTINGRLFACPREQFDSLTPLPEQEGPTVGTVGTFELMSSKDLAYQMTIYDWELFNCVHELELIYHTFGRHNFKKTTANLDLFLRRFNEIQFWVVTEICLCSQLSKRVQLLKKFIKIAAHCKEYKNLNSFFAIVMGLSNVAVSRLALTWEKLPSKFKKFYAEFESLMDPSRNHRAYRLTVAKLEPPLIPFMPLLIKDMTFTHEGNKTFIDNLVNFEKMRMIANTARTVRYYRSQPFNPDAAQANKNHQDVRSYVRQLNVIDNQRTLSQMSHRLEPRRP

[4] = target: Rap guanine nucleotide exchange factor 4 (Homo sapiens) (UniProt Q8WZA2); experiment: Confirmatory qHTS for antagonist of cAMP-regulated guanine nucleotide exchange factor 4 (EPAC2) (AID 1645885); further: nearly all actives have a fitted effect of over 25% in size; further: potency means the concentration at half of the fitted maximal effect
[5] = target: Rap guanine nucleotide exchange factor 3 (Homo sapiens) (UniProt O95398); experiment: Counterscreen qHTS for antagonist of cAMP-regulated guanine nucleotide exchange factor 3 (EPAC1) (AID 1645888)
Procedure, shortened: (§1)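 Rap1B–BODIPY-GDP (250 nM) with 50 uM GDP; compounds pin-transferred to 9.74 nM–152 uM final (activator) or from 7.32 nM upwards (inhibitor). Fluorescence Ex/Em 480/540 nm read at 5 and 30 min, then after adding cAMP or buffer, at room temperature.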

[6] = target: Rap guanine nucleotide exchange factor 3 (Homo sapiens) (UniProt O95398); experiment: Counterscreen qHTS for agonist of cAMP-regulated guanine nucleotide exchange factor 3 (EPAC1) (AID 1645889); further: nearly all actives have a fitted effect of over 40% in size; further: potency means the concentration at half of the fitted maximal effect
Procedure, shortened: as §1

COc1cc(NC(=O)CCc2c(C)nc3c4c(C)cc(C)nc4nn3c2C)cc(OC)c1
Potency [1]: inactive
Potency [2]: inactive
Potency [3]: inactive
Potency [4]: inactive
Potency [5]: inactive
Potency [6]: inactive

CCN(CC(=O)Nc1ccccc1OC)C(=O)c1ccc(N(C)S(=O)(=O)c2ccc(C)cc2)cc1
Potency [1]: inactive
Potency [2]: inactive
Potency [3]: inactive
Potency [4]: inactive
Potency [5]: inactive
Potency [6]: inactive

Cc1ccc(C(=O)N2CCN(c3ccccc3)CC2)cc1S(=O)(=O)N1CCOCC1
Potency [1]: inactive
Potency [2]: inactive
Potency [3]: inactive
Potency [4]: inactive
Potency [5]: inactive
Potency [6]: inactive

COc1ccc(OC)c(/C=C/c2ccnc3ccccc23)c1
Potency [1]: inactive
Potency [2]: inactive
activation [3]: 0% [at 17.1 µM, percent relative to cAMP agonist control]

Cc1ccc2oc(=O)n(CCCOc3ccccc3Cl)c2c1
Potency [1]: inactive
Potency [2]: inactive
Potency [3]: inactive
Potency [4]: inactive

Cc1cc(C)cc(OCCSc2nc(-c3ccc(C(C)(C)C)cc3)nc3cc(=O)[nH]n23)c1
Potency [1]: 67.5 µM (active)
Potency [2]: inactive
Potency [3]: inactive
outcome [4]: inactive [at 12.7 µM]
Potency [5]: inactive
Potency [6]: inactive

Fc1ccc(-c2ccc3nccn3c2)cc1Cl
Potency [1]: inactive
Potency [2]: inactive
activation [3]: 2.32% [at 17.1 µM, percent relative to cAMP agonist control]
Potency [4]: inactive
activity change, negative = inhibition [5]: -1.11% [at 30.8 µM]
activation [6]: 10.1% [at 30.8 µM]

COc1ccc(-c2ccc(C(=O)NCCN3CCOCC3)c3occc23)c(C)c1
Potency [1]: inactive
Potency [2]: inactive
Potency [3]: inactive
Potency [4]: inactive
Potency [5]: inactive
Potency [6]: inactive

O=C(Nc1ccc(-c2nnc(-c3ccco3)o2)cc1)C(c1ccccc1)c1ccccc1
Potency [1]: inactive
Potency [2]: inactive
Potency [3]: inactive
Potency [4]: inactive
Potency [5]: inactive
Potency [6]: inactive

CC(=O)Nc1ccc(S(=O)(=O)Nc2nc(-c3ccc(C(C)(C)C)cc3)cs2)cc1
Potency [1]: 44.7 µM (active)
Potency [2]: inactive
activation [3]: 0% [at 17.1 µM, percent relative to cAMP agonist control]
Potency [4]: inactive
activity change, negative = inhibition [5]: -15.7% [at 30.8 µM]
activation [6]: 8.98% [at 30.8 µM]

CNC(=O)COC(=O)c1cc(-c2ccco2)nc2ccccc12
Potency [1]: 23.9 µM (active)
Potency [2]: inactive
Potency [3]: inactive
Potency [4]: inactive
Potency [5]: inactive
Potency [6]: 50.1 µM (active)

CCCCn1nnc(NC(=O)c2ccco2)n1
Potency [1]: inactive
Potency [2]: inactive
activation [3]: 6.58% [at 17.1 µM, percent relative to cAMP agonist control]
Potency [4]: inactive
activity change, negative = inhibition [5]: 4.22% [at 30.8 µM]
activation [6]: 0.136% [at 30.8 µM]

Cc1ccc(OCCn2c(=O)n(C)c3ccccc32)cc1
Potency [1]: inactive
Potency [2]: inactive
Potency [3]: inactive
Potency [4]: 67.5 µM (active)
Potency [5]: inactive
Potency [6]: inactive

COc1ccc(/C=N/N=C2/C(=O)Nc3ccccc32)cc1O
Potency [1]: inactive
Potency [2]: inactive
activation [3]: 6.47% [at 17.1 µM, percent relative to cAMP agonist control]
Potency [4]: inactive

O=C(N/N=C/c1ccc(-c2ccc(Cl)c(C(=O)O)c2)o1)c1cc2c(ccc3ccccc32)o1
Potency [1]: 12.6 µM (active)
Potency [2]: inactive
activation [3]: 0.332% [at 17.1 µM, percent relative to cAMP agonist control]
Potency [4]: inactive
activity change, negative = inhibition [5]: -35.1% [at 30.8 µM]
activation [6]: 12% [at 30.8 µM]

CCc1nc2c(OCc3ccc(C(=O)N(C)C)cc3)cccn2c1N(C)C(=O)c1ccc(C)cc1
Potency [1]: inactive
Potency [2]: inactive
activation [3]: 2.55% [at 17.1 µM, percent relative to cAMP agonist control]
Potency [4]: inactive
activity change, negative = inhibition [5]: -28.5% [at 30.8 µM]
activation [6]: 21.1% [at 30.8 µM]

Cc1ccc(Nc2ccc(N3CCN(C(=O)c4ccc([N+](=O)[O-])cc4)CC3)nn2)cc1
Potency [1]: inactive
Potency [2]: inactive
Potency [3]: inactive
Potency [4]: inactive
Potency [5]: inactive
Potency [6]: inactive

Cc1ccc(C)c(CSc2nnc(C)n3c2cc2sccc23)c1
Potency [1]: inactive
Potency [2]: inactive
Potency [3]: inactive
Potency [4]: inactive
Potency [5]: inactive
Potency [6]: inactive

Cc1ccc(NC(=O)CN2C(=O)C(c3ccc(C(C)(C)C)cc3)=NC2(C)C)cc1
Potency [1]: inactive
Potency [2]: inactive
Potency [3]: inactive
Potency [4]: inactive
Potency [5]: inactive

CC1=C(CO)C(=O)OC([C@@H](C)C2CC[C@H]3C4C[C@H]5O[C@]56[C@@H](O)C=CC(=O)[C@]6(C)C4CC[C@]23C)C1 (stereo partly specified)
Potency [1]: 84.9 µM (active)
Potency [2]: inactive
Potency [3]: inactive
Potency [4]: inactive
Potency [5]: inactive
Potency [6]: inactive

O=C(NC1CCC(O)CC1)c1ccc(S(=O)(=O)NCc2ccco2)cc1 (stereo unspecified)
Potency [1]: inactive
Potency [2]: inactive
Potency [3]: inactive
Potency [4]: inactive
Potency [5]: inactive
Potency [6]: inactive

COc1ccc2ccc3c(c2c1)N=C[C@]1(O3)N(C)c2ccccc2C1(C)C
Potency [1]: inactive
Potency [2]: inactive

COC(=O)c1cc2sc(C)cc2n1Cc1ccc(F)cc1Cl
Potency [1]: inactive
Potency [2]: inactive
Potency [3]: inactive
Potency [4]: inactive
Potency [5]: inactive
Potency [6]: inactive
